Measurements: ChEMBL document CHEMBL1201862, “PubChem BioAssay data set” (2004)
The campaign covered roughly 400,000 compounds. About 2,100 (0.53%) were called active. Another 14% or so got no clear call; they are omitted. No rule for the calls is given here. The full list was thinned out, with actives kept by preference.

Each compound was assayed against Ataxin-2 (Homo sapiens) (UniProt Q99700) (assay: qHTS for Inhibitors of ATXN expression.).
Format: functional

Chain of Ataxin-2 (Homo sapiens) (Q99700 whole entry): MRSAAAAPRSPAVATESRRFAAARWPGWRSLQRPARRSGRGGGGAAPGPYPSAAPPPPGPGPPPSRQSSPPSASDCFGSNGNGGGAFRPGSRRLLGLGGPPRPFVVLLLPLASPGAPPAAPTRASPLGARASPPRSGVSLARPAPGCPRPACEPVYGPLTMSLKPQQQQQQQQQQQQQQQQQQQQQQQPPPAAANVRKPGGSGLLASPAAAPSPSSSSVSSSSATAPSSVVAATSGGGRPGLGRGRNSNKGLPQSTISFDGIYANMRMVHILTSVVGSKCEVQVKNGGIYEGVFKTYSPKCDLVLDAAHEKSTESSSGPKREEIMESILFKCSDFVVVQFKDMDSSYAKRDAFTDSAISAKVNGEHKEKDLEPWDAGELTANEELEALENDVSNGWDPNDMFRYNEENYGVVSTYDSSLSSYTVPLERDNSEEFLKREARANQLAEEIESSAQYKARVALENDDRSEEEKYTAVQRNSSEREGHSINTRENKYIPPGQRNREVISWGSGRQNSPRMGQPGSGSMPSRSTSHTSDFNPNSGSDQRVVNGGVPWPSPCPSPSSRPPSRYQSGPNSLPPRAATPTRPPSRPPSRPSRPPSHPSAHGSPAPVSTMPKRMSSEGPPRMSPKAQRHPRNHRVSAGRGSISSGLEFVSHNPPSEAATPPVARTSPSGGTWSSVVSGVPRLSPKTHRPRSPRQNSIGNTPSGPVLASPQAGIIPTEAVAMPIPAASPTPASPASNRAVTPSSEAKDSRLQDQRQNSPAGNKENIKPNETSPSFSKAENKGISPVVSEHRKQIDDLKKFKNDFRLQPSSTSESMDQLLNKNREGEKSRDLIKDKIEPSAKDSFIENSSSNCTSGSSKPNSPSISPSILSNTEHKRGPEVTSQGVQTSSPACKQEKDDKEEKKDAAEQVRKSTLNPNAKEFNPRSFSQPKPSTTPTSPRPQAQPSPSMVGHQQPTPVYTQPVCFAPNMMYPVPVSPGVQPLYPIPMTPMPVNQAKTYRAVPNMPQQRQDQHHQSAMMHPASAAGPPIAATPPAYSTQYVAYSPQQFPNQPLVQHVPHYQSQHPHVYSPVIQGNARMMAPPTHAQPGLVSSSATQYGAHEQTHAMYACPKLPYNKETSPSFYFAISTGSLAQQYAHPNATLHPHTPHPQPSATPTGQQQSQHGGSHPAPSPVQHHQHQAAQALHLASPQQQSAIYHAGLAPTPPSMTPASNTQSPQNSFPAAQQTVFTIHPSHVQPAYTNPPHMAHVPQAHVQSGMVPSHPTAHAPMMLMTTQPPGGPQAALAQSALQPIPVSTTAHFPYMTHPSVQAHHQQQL

SMILES	Potency
COc1cccc2c1C(=O)c1c(O)c3c(c(O)c1C2=O)C[C@](O)(C(=O)CO)C[C@H]3O[C@@H]1C[C@H](N)[C@H](O)[C@H](C)O1	0.794 µM (active)
Cc1ccc(Cn2c(=O)c3ccccc3n3nc(C)cc23)cc1	inactive
Cc1cc(C)n2nc(C(=O)OCC(=O)NC3CCS(=O)(=O)C3)nc2n1 (stereo not drawn)	inactive
CC1=CC(=C(C#N)c2nc3ccccc3s2)C=C(C)N1CC1CCCO1 (stereo not drawn)	inactive
Cc1cccc2c3c([nH]c12)C(=O)CC(C)(C)S3	inactive
C[C@H]1CN([C@@H](C)CO)C(=O)Cc2cc(NC(=O)CCC(F)(F)F)ccc2O[C@H]1CN(C)Cc1ccc(C(F)(F)F)cc1	39.8 µM (active)
CC1(C(=O)Nc2cccc3cccnc23)CCN1Cc1ccc(-c2ccccc2)o1 (stereo not drawn)	6.31 µM (active)
N#Cc1cccc(CN2CCCN(Cc3ccc(F)cc3)S2(=O)=O)c1	inactive
CCN1C(=O)c2cccc3c(S(=O)(=O)NCC4CCCO4)ccc1c23 (stereo not drawn)	inactive
COc1ccccc1[C@@H]1C(c2ccccc2)=NN(c2ccccc2)[C@H]1C(=O)N1CCOC1=O	inactive
Cc1ccccc1C(=O)OC(C)CN1CCN(C)CC1 (stereo not drawn)	inactive
O=C(Cc1csc(Nc2nc(S)nc3ccccc23)n1)N1CCN(c2cccc(C(F)(F)F)c2)CC1	inactive
CCOc1ccc(C2C=C(c3ccc(C)cc3)Nc3nnnn32)cc1 (stereo not drawn)	inactive
COCCNC(=S)N/N=C/c1ccc2c(c1)OCCO2	inactive
COc1ccc(C[C@H]2CN3C(=NC[C@@H]3Cc3ccccc3)N2CCNC(=O)c2ccc(C)c(Br)c2)cc1	22.4 µM (active)
O=c1oc2c(O)cccc2cc1-c1nc2ccccc2[nH]1	inactive
O=c1[nH]c(=O)n(-c2cc(Br)c(O)c(Br)c2)cc1Br	inactive
O=c1c2ccccc2sn1-c1ccccc1	28.2 µM (active)
CCCCN(C(=O)NC(=O)C1=C(N2CCOCC2)/C(=C/c2ccccc2)CC1)S(C)(=O)=O	inactive
CC(=O)c1ccc(N2CCN(C(=O)c3ccc(Cn4c(=S)[nH]c5ccc(N6CCOCC6)cc5c4=O)cc3)CC2)cc1	inactive
O=C(NCCCCCCCN1CCCCCCC1)C(C1CCCCC1)C1CCCCC1	21.2 µM (active)
C1=C(c2ccc(-c3ccccc3)cc2)Nc2ncnn2C1c1ccco1 (stereo not drawn)	inactive
CCC(=O)c1ccc(/C=C/c2nc3ccccc3n2C)o1	inactive

SMILES	Potency
O=C(Nc1ccc2cccnc2c1)c1ccc(Br)cc1	inactive
COc1cc(/C=C2\C(=N)N3N=C(CC(=O)N4CCCCC4)SC3=NC2=O)cc(OC)c1O	inactive
CNc1cc(C)c(C#N)c2nc3ccccc3n12	inactive
COc1cccc(/C=N/NC(=O)NC2CCCCC2)c1O	inactive
Clc1ccc2c(NCCNC3CCCCC3)ccnc2c1	15.8 µM (active)
C/C(=N\NC(=O)C1(C)CC1(Br)Br)c1cccc(NC(=O)c2ccc(C)o2)c1 (stereo not drawn)	35.5 µM (active)
Cc1ccc(NC(=O)CCc2nnc3ccc(N4CCC5(CC4)OCCO5)nn23)nc1	inactive
COc1ccc(CNCc2c(O)c(Cl)cc3c(C)c(C)c(=O)oc23)c(OC)c1	inactive
CC1(C)Cc2c(cnn2-c2cccc(F)c2)C(NC(=O)CSc2ccccn2)C1 (stereo not drawn)	inactive
COCCSc1ccccc1C(=O)N1CCc2ccccc21	inactive
COc1ccc(C(=O)c2sc(Nc3ccccc3)nc2N)cc1OC	inactive
Cc1cc2oc(=O)cc(CN3CCOCC3)c2cc1Cl	inactive
COc1ccc(C(=O)COC(=O)c2cncc(Br)c2)cc1	inactive
CCOc1ccc(C2=CC(c3ccccc3)n3ncnc3N2)cc1 (stereo not drawn)	inactive
CCn1c(/C=C/c2ccc(O)cc2)nc2ccccc2c1=O	inactive
O=[N+]([O-])c1ccc(C2(O)C[N+](c3ccccc3)=C3SCCN32)cc1 (stereo not drawn)	inactive
Cc1ccc(NN2C(=O)C=C(c3ccc(Cl)cc3)C2=O)cc1	28.2 µM (active)
O=C(c1ccccc1Cl)N1N=C(c2cccs2)CC1c1cccc(O)c1 (stereo not drawn)	inactive
COCCCn1c(=N)c(C(=O)NC2CCCC2)cc2c(=O)n3cccc(C)c3nc21	inactive
CN1CCN(c2ccc(Cl)cc2NC(=O)/C=C/c2ccc(F)cc2)CC1	inactive
CCOc1ccccc1-c1nc(-c2ccc(C)nc2OC)no1	inactive
COc1cccc(/C=C2/CCC(CN(C)C)C2=O)c1 (stereo not drawn)	9.47 µM (active)
N#C/C(=C(/O)C(Cl)(Cl)Cl)c1nc2ccccc2[nH]1	inactive

SMILES	Potency
O=C(Cn1ncc(Cl)c(Cl)c1=O)c1ccc2c(c1)OCCO2	42.3 µM (active)
CCCOc1c(Br)cc(C2C3=C(CCCC3=O)N(C)C3=C2C(=O)CCC3)cc1OC	inactive
Cc1cc(C)n(-c2ccc(C(=O)N3CCC(CO)(Cc4ccccc4)CC3)cc2)n1	inactive
C=CC[C@H](CC(=O)N(CCO)Cc1ccccc1)C(=O)N[C@H](COC(=O)[C@@H](CC=C)CC(=O)OC(C)(C)C)Cc1ccccc1	35.5 µM (active)
CCOc1ccc(C(=O)C2=C(O)C(=O)N(c3ncccn3)C2c2ccc(C)cc2)cc1 (stereo not drawn)	inactive
C=CC[C@@H](CC(=O)N[C@@H](CO)Cc1ccccc1)C(=O)N[C@H](COC(=O)[C@@H](CC=C)CC(=O)OC(C)(C)C)Cc1c[nH]c2ccccc12	28.2 µM (active)
Cc1ccc(O)c(Nc2c3ccccc3nc3ccccc23)c1	inactive
Fc1ccc2[nH]c3c(N4CCN(Cc5ccc6c(c5)OCO6)CC4)ncnc3c2c1	39.8 µM (active)
O=C(COc1ccccc1F)Nc1ccc(Cl)c(-c2nc3ccccc3[nH]2)c1	39.8 µM (active)
Clc1ncccc1OCc1ccccc1	inactive
Cc1cc(N2CCN(c3ccc(C(F)(F)F)cc3[N+](=O)[O-])CC2)c2ccccc2n1	inactive
O=C(Nc1cccc(Cl)c1)Nc1sccc1-c1nc2ccccc2s1	inactive
N=C1NC(=O)/C(=C/c2ccc(Br)cc2)S1	inactive
CCOC(=O)N(C)[C@H]1C[C@H]2c3[nH]c4ccccc4c3CCN2C[C@H]1[C@H](C)O	inactive
CCNC(=S)N1CCN(CCNC=C2C(=O)CC(C)(C)CC2=O)CC1	inactive
O=C(O)c1ccccc1N(Cc1ccccc1)C(=O)COc1ccccc1	inactive
Clc1cccc(CNc2ccn3nc(-c4ccc(OCCN5CCOCC5)cc4)cc3n2)c1	28.2 µM (active)
CCCC(/C=C/c1ccc(OC(C)=O)cc1)=C1/c2ccccc2C(=O)N1c1ccccc1	inactive
Cc1cc(S(=O)(=O)Nc2cccc(-c3ccc(N4CCOCC4)nn3)c2)c(C)cc1Cl	39.8 µM (active)
CN(C)CCCNC(=O)c1cc2sc3ccccc3c2s1	inactive
CN(C)CCCN(C(=O)CCOc1ccccc1)c1nc2c(F)cccc2s1	22.4 µM (active)
COc1cc2c(cc1OC)C(C)N(S(=O)(=O)c1cnc(Cl)c(Cl)c1)CC2 (stereo not drawn)	12.6 µM (active)
